High-throughput results as filed in PubChem BioAssay.
TMEM16A act = activators or potentiators of mouse TMEM16A chloride channel. 340,000 tested, 0.3% active. B-score at 10 µM. HEK293 TMEM16A/YFP-H148Q/I152L, iodide quench fluorescence; stronger effect = lower value. AID 623877. Q8BHY3;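 active means fluorescence-ratio B-score plate-corrected deviation score at least 3 library SD below zero, with starting fluorescence score within 5 deviations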;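 further: channel opened by trigger with iodide after compound preincubation; score built on the fluorescence ratio of max minus min over baseline; more negative score means more quench and so TMEM16A activation or potentiation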
TLR4-MyD88 BLA = inhibitors of human TLR4-MyD88 binding; O00206+Q99836; HeLa CL3-4 TLR4/MyD88 BLA complementation, FRET ratio; inhibition, % at 8.4 µM; 200,000 tested, 0.18% active; AID 861; in the data active means inhibition above about 25%;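 further: 0% = vehicle and 100% = reference inhibitor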
ANO1 block = inhibitors of mouse TMEM16A calcium-activated chloride channel; Q8BHY3; HEK293 TMEM16A/YFP iodide influx fluorescence, ionomycin; normalized B-score (activity score, 25-100; higher = stronger inhibition) at 10 µM; 310,000 tested, 1.2% active; AID 588511;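 active means ratio plate-corrected score three or more library SD toward inhibition, starting fluorescence score within five deviations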;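 further: score derived from kinetic fluorescence span divided by baseline fluorescence per well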
GRK2 inh = inhibitors of human GRK2 displacing RNA aptamer. P25098. 330,000 tested, 0.59% active. inhibition of aptamer binding, % at 10 µM. AID 488847. bead flow cytometry, FAM-aptamer displacement from GRK2;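 active means inhibition of aptamer binding above 40%, roughly 3 SD of noise, on plates passing a quality check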;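 further: median bead fluorescence of bound FAM aptamer so fluorescent compounds give negative values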
NOD2 RIPK2 PPI = NOD2-RIPK2 protein interaction inhibition | O43353 | CHO BLA complementation NOD2-RIPK2, CCF4 ratio | inhibition, % at 4.98 µM | 360,000 tested, 0.38% active | AID 624267; in the data active means inhibition above about 21%;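 further: 0% = vehicle only and 100% = reference blocker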
Target sequence (O43353 whole entry, looked up): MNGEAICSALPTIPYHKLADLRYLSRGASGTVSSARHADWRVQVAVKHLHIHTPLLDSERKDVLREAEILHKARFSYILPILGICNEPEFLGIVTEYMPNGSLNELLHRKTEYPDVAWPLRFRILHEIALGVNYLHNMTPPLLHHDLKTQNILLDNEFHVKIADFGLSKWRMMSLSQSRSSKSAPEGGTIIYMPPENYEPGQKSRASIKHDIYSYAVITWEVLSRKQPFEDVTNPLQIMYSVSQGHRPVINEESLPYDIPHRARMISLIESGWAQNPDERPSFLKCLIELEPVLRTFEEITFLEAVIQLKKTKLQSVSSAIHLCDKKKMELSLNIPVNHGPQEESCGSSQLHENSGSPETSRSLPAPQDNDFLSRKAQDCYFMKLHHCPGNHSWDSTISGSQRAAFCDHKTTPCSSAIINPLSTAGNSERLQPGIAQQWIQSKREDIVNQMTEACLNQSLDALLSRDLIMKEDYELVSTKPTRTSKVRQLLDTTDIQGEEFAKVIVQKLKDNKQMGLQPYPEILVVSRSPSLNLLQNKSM
TLR9-MyD88 inh = TLR9-MyD88 interaction inhibition | Q9NR96+Q99836 | CHO BLA complementation TLR9-MyD88, CCF4 FRET ratio | inhibition, % at 4.98 µM | 340,000 tested, 0.21% active | AID 504734;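 active means inhibition above the mean over all tested compounds plus 3 SD, cut at about 21% in these data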;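 further: 0% = DMSO only wells and 100% = clavulanate BLA inhibitor control wells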
TMEM16A reconf = reconfirmed blocker of mouse TMEM16A calcium-activated chloride channel; shares compounds with ANO1 block; HEK293 TMEM16A/YFP-H148Q, iodide quench fluorescence; ionomycin added to raise cell calcium; inhibition, % at 10 µM; 2,300 tested, 39% active; AID 652189;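 active means mean duplicate percent inhibition, scaled so buffer wells are 0 and the reference blocker 100, over three buffer SD above buffer mean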
HEK293 Ca mobil = counter-screen for TMEM16A inhibitors: effect on calcium mobilization. shares compounds with ANO1 block. TMEM16A/YFP HEK293, Fluo4 calcium mobilization. calcium response (% of ionomycin), % at 10 µM. 2,300 tested, 2% active. AID 652231;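 active means duplicate-averaged calcium signal over 20% of the ionomycin maximum, relative to buffer baseline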;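 further: each well's signal is peak minus trough fluorescence divided by its pre-addition baseline; 0% = buffer wells and 100% = ionomycin wells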
Parental YFP cnt = counter-screen for TMEM16A inhibitors: effect in parental YFP-HEK293 cells; AID 652233; iodide YFP quench, ionomycin; shares compounds with ANO1 block; YFP ratio F(max-min)/F0 at 10 µM; 2,300 tested, under 10 active;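 active means yellow fluorescent protein signal ratio exceeding the buffer control mean by over 5 SD of those controls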;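 further: ratio is mean of duplicate wells from kinetic YFP trace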
ClC-1 rat inh = rat ClC-1 inhibition, TMEM16A specificity screen. shares compounds with ANO1 block. CHO ClC-1-YFP, iodide influx fluorescence quench; iodide control reads 0, buffer control 100. ratio percent, % at 10 µM. 2,300 tested, under 10 active;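 active means duplicate-mean ratio percent above the mean of iodide-only control wells, which defines zero, plus 5 of their SD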;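 further: higher percent means stronger block of ClC-1 iodide influx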
An asterisk follows results filed as active; i = inactive; . = not tested or not shown; ! = a repeat was not active. An excerpt weighted towards active compounds, which were near 2.2% of everything screened.

SMILES	TMEM16A act	TLR4-MyD88 BLA	ANO1 block	GRK2 inh	NOD2 RIPK2 PPI	TLR9-MyD88 inh	TMEM16A reconf	HEK293 Ca mobil	Parental YFP cnt	ClC-1 rat inh
CN(Cc1ccccc1)C(=O)COC(=O)c1cc(NS(=O)(=O)c2cccs2)ccc1O	i	16.5	25*	3.0	-3.9	1.6	i	i	-1.06	-20.5
CCc1nc2c(OCC(=O)N3CCOCC3)cccn2c1N(C=O)Cc1ccccc1	.	.	.	.	-1.1	.	.	.	.	.
COc1ccc(Br)cc1CSC(=N)N	i	19.2	i	0.0	1.8	4.3	.	.	.	.
Cc1c(C(=O)N2CCOCC2)sc(NC(=O)CCl)c1C#N	i	.	i	0.0	-6.5	-0.1	.	.	.	.
Cc1cc(F)ccc1S(=O)(=O)NCC1CC2CCC1C2 (centres undefined)	i	.	i	0.0	-4.8	1.4	.	.	.	.
Cc1ccc(CC(=O)NCCN2CCOCC2)cc1	i	.	i	0.0	-8.7	-7.8	.	.	.	.
Cc1c(C(=O)Nc2ccc(OC(F)(F)F)cc2)sc2nc3n(c(=O)c12)CCC3	i	-5.1	i	0.0	2.2	2.7	.	.	.	.
CCOC(=O)c1nnn(-c2nonc2-n2cccc2)c1CN1CCC(C)CC1	.	-7.1	100*	1.0	-1.0	-10.2	17.5%*	i	-1.2	-3.0
Cc1ccc(C(=O)OCc2nc3ccsc3c(=O)[nH]2)o1	i	.	i	2.0	-12.4	-7.2	.	.	.	.
CCOc1ccc(CN(C)C(=O)CNC(=O)c2ccccc2)cc1	i	.	i	0.0	-0.3	-4.5	.	.	.	.
CC[C@@H](C)[C@@H](CO)NC(=O)[C@H]1O[C@@H](n2cnc3c(N)ncnc32)[C@H](O)[C@@H]1O	.	.	.	.	-0.2	.	.	.	.	.
CCOc1cc(CNCCO)cc(Br)c1OCc1ccccc1Cl	i	2.6	25*	0.0	-6.6	2.6	i	i	-1.16	-18.0
O=C(c1cccc(Cl)c1)C1CCCN(C(=O)c2ccc3c(c2)OCO3)C1 (centres undefined)	i	.	i	1.0	-5.9	-0.5	.	.	.	.
CCOC(=O)CN1C(=O)C2(OCCCO2)c2ccccc21	i	-1.7	i	1.0	-8.6	-4.4	.	.	.	.
O=C(c1ccccc1Cc1ccccc1)N1CCN(S(=O)(=O)c2ccccc2Br)CC1	i	.	i	0.0	-3.5	4.7	.	.	.	.
COC1=CC(C)C2CC3OC(O)CC4C(C)=C(OC)C(=O)C(C2(C)C1=O)C34C (centres undefined)	.	.	.	.	-14.0	.	.	.	.	.
COc1ccc(C)cc1NC(=O)NCCC1=CCCCC1	i	7.7	100*	0.0	14.5	7.6	i	i	-0.869	-5.0
CN(Cc1ccco1)S(=O)(=O)c1nnc(NC(=O)c2cccc(Cl)c2)s1	i	.	25*	3.0	-5.7	-1.5	25.5%*	i	-0.789	-13.5
CCOc1ccccc1N(CC)C(=O)c1cc2c(s1)-c1ccccc1S(=O)(=O)C2	.	.	.	.	-4.7	.	.	.	.	.
CCOC(=O)C1=C(C)N=c2s/c(=C/c3ccc(OCC(=O)O)cc3)c(=O)n2C1c1ccc(F)cc1 (centres undefined)	i	.	i	0.0	-4.0	1.6	i	29.5%*	-0.864	-16.5
O=C(Nc1ccc2c(c1)OCO2)N1CCN(C(=O)C2CCCO2)CC1 (centres undefined)	i	-4.0	25*	0.0	-0.4	10.2	i	i	-1.15	-4.0
CC(C)CCNC(=S)Nc1ccc(Br)cc1	i	-3.1	i	0.0	-9.2	5.6	.	.	.	.
C/C(=C\C(=O)c1ccc(C)cc1)NCc1ccc(F)cc1	i	0.4	100*	0.0	5.8	-6.8	i	i	-1.03	-19.0
N#Cc1c(NC(=O)CSc2nnnn2C2CCCCC2)sc2c1CCCC2	i	5.2	25*	0.0	0.9	-2.7	i	i	-1.15	-8.5
C=CCc1cc(OC)ccc1OCC(O)CN1CCN(c2ccc(OC)cc2)CC1 (centres undefined)	i	0.1	25*!	0.0	7.6	0.6	i	i	-1.21	-14.5
SMILES	TMEM16A act	TLR4-MyD88 BLA	ANO1 block	GRK2 inh	NOD2 RIPK2 PPI	TLR9-MyD88 inh	TMEM16A reconf	HEK293 Ca mobil	Parental YFP cnt	ClC-1 rat inh
CC(=O)Nc1ccc(NC(=O)C(C)OC(=O)c2ccc3c(c2)OCCO3)cc1 (centres undefined)	i	.	i	0.0	-12.7	-9.2	.	.	.	.
O=C(NCc1cccnc1)c1ccc(COc2ccccc2Cl)cc1	i	4.2	25*	1.0	1.1	5.1	19.0%*	i	-1.07	0.0
Cc1ccc(S(=O)(=O)Nc2nc3ccccc3nc2NCc2ccco2)cc1C	i	-5.8	100*	1.0	-25.5	0.2	i	i	-0.975	-15.0
Cc1[nH]n(-c2ccc(Br)cc2)c(=O)c1/C=N/NC(=O)c1ccccc1	i	.	100*	9.0	1.9	5.3	21.0%*	i	-0.782	-18.0
CC1(C(=O)NS(=O)(=O)c2cccc(Cl)c2)CCN1C(=O)c1ccccc1CCc1ccccc1 (centres undefined)	.	.	.	.	-5.6	.	.	.	.	.
N#CCC(=O)Nc1ccc(C(=O)OCC(=O)Nc2ccccc2-c2ccccc2)cc1	i	6.5	100*	0.0	-17.9	.	i	i	-1.09	-10.0
O=S(=O)(Nc1nc2ccccc2nc1OCC(F)(F)F)c1cccs1	i	.	25*	1.0	-9.9	3.7	i	i	-0.951	-1.0
O=C(CCc1ccc(S(=O)(=O)N2CCOCC2)cc1)Oc1ccccc1	i	-1.5	25*	0.0	-11.6	2.4	i	i	-1.23	-1.0
Cc1ccccc1-n1nc2c(c1NC(=O)c1cc3ccccc3oc1=O)CS(=O)(=O)C2	.	5.0	25*	0.0	.	.	i	i	-1.31	-8.5
COc1cccc(NC(=O)C2CCN(S(=O)(=O)c3ccc4c(c3)C(C)(C)C(=O)N4C)CC2)c1	i	.	i	3.0	-4.0	-8.4	.	.	.	.
Cc1ccc(-n2cnc3c(sc4nc(N5CCOCC5)c5c(c43)CCCC5)c2=O)cc1	i	.	i	0.0	-7.3	.	.	.	.	.
